From PubChem
DT40 TDP1 no CPT: qHTS for Inhibitors of human tyrosyl-DNA phosphodiesterase 1 (TDP1): qHTS in cells in absence of CPT; DT40 Tdp1-/- hTDP1 cells, no CPT, ATP luminescence, 48 h; Potency, µM (doses to about 46.2 µM), without a hit: at the top dose activity change, negative = growth inhibition, hits mostly inhibitors; actives 15% (n = 420,000); AID 686978, 2013; further: potency means the concentration at half of the fitted maximal effect; on the % scale 0 is the no-effect control and ±100 the full control effect; nearly all actives have a fitted effect of over 55% in size
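A cellular qHTS used chicken DT40 cells lacking endogenous Tdp1 but carrying stably transfected human TDP1. Compounds were applied without camptothecin, and cell growth kinetics were judged by ATP-dependent luminescence after ≥48 hr.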
IL-1B inflam inh: inflammasome signaling inhibition, IL-1 beta readout | THP-1 LPS/ATP IL-1B secretion, AlphaLISA, 16 h; active compounds read low | activity change, % at 57.5 µM | actives 4.7% (n = 360,000); in the data active means activity change below about -50%; inconclusive means mostly about -30% to -49%; further: on the % scale 0 is the no-effect control and ±100 the full control effect
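THP-1 cells pretreated 1 hr with compounds (up to 57.5 uM final), then stimulated with LPS (250 ng/mL final) plus ATP (1.25 mM final); secreted IL-1B measured by AlphaLISA after 16 hr, decreased signal indicating inhibition.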
DT40 TDP1 CPT: growth inhibition of DT40 Tdp1-/-;hTDP1 cells with camptothecin (screen for TDP1 inhibitors) | chicken DT40 Tdp1-/-;hTDP1 cells + 20 nM CPT, ATP luminescence, 48 h | Potency, µM (highest dose often 46.2 µM), for the others: at the top dose activity change, negative = growth inhibition, hits mostly inhibitors | actives 12% (n = 420,000) | AID 686979; further: potency means the concentration at half of the fitted maximal effect; on the % scale 0 is the no-effect control and ±100 the full control effect; nearly all actives have a fitted effect of over 55% in size
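Chicken DT40 Tdp1-/- cells stably complemented with human TDP1 were seeded at 400 cells/well in medium containing 20 nM camptothecin, exposed to pin-transferred compounds, and grown at 37 °C for at least 48 hr. Viability was read as ATP luminescence.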
D3 ag: agonists of human D3 dopamine receptor; D3R DiscoveRx beta-arrestin cells, luminescence, 90 min; max activation, %; AID 652048; P35462; actives 0.58% (n = 410,000); in the data active means max activation above about 30%; further: 0% is about no effect
Target sequence (P35462 whole entry, looked up): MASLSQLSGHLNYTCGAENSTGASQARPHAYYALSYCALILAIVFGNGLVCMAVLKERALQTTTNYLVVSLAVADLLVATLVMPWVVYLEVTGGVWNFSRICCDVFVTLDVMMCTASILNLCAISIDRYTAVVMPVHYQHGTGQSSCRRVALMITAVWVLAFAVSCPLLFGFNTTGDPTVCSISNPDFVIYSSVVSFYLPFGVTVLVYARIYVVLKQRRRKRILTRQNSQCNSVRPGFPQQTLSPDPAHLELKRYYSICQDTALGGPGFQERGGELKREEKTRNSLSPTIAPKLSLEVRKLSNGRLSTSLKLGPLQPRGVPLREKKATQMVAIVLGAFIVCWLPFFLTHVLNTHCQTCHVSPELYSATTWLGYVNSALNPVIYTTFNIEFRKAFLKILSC
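Agonist-mode cell screen: cells plated at 1500/well and incubated overnight at 37 °C, then exposed to library compounds for 90 min at 37 °C. Detection reagent was added for 30–60 min at room temperature, and luminescence was read.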
ClpP mod: qHTS Assay for Activators of ClpP. purified B. subtilis ClpP, FRET peptide cleavage, 20 min. Potency, µM (doses to about 57.5 µM), for inactives: top-dose activity change, negative = active. actives 1.9% (n = 340,000); active means well fitted falling curve with a large enough effect; inconclusive means small, poorly fitted or top-dose-only effect; inactive means no such curve, though single readings can be large or run the other way; further: potency means the concentration at half of the fitted maximal effect; the source files actives as falling curves though it sought activators and does not explain the sign; nearly all actives have a fitted effect of over 65% in size
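Buffer: 100 mM Tris/HCl pH8, 100 mM KCl, 0.05% low protease BSA, 2.5% glycerol, 0.01% Tween-20. ClpP 10 microg/mL final; 20 min RT; delta FRET normalized to ADEP and DMSO controls.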
DRD3 antagonist: blocks the human D3 dopamine receptor; P35462; D3R cells, DiscoveRx beta-arrestin luminescence, antagonist mode; active compounds read low; max response, negative = inhibition, %; actives 2.5% (n = 360,000); AID 652054; in the data active means max response below about -50%; inconclusive means no clear call, values can overlap the other calls; further: on the % scale 0 is the no-effect control and ±100 the full control effect
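Cells plated overnight at 1500 cells/well, then exposed to library compounds with dopamine controls for 90 minutes at 37 degrees C. DiscoveRx reagent added for 30–60 minutes at room temperature; luminescence read, quantitative HTS format.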
* = called active by the depositor; ? = inconclusive; / = no result shown; [ ] = dose if it differs, or a comment. Only some compounds are listed: those with a hit (about 21% of all), similar ones and a draw of the others. Unless noted, the call rests on the fitted dose curve; in most records, active means well fitted inhibition curve with a large enough effect; inconclusive means small, poorly fitted or top-dose-only effect; inactive means flat fitted curve, though single readings scatter.

SMILES	DT40 TDP1 no CPT	IL-1B inflam inh	DT40 TDP1 CPT	D3 ag	ClpP mod	DRD3 antagonist
O=c1[nH]c(=S)[nH]c2c1C(c1ccccc1)OC(C1CCCCC1)C2 (stereo unspecified)	-24%	37	6%	5	-2%	1
Cc1ccc(-c2cn3c(n2)sc2cc(C(=O)NCCCc4ccccc4)ccc23)c(C)c1	18µM*	/	23µM*	-1	5%	/
CCOC(=O)C(=Cc1ccc(OCc2ccc([N+](=O)[O-])cc2)c(OC)c1)C(=O)OCC	15µM*	-101*	13µM*	4	-3%	2
O=C(c1ccncc1)N1CCC2(CC1)CN(Cc1cc(C(F)(F)F)cc(C(F)(F)F)c1)C2	-7%	/	?	/	/	/
C[C@H](CO)N1C[C@H](C)[C@@H](CN(C)S(=O)(=O)c2ccccc2F)OCc2cnnn2CCCC1=O	-26%	1	-4%	-10	-4%	?
COc1ccccc1C(=O)N(CN1CCCC1=O)c1cccc(Cl)c1	?	17	?	-1	-2%	17
Brc1ccc(CSc2nnc(-c3ccccn3)n2Cc2ccco2)cc1	8.2µM*	0	15µM*	-12	0%	?
COc1ccc(C2C3=C(CCCC3=O)Nc3n[nH]c(C)c32)cc1OC (stereo unspecified)	-14%	10	-13%	8	/	5
FC(F)(F)c1ccc(C2[C@H]3CN(CC4CCCCC4)[C@H](c4ccccc4)C34CC2(c2cccnc2)C4)cc1 (stereo partly specified)	16µM*	-4	?	-8	0%	?
O=C(CC1c2ccccc2C=C(c2ccsc2)N1c1ccc(-c2cccnc2)cc1)C1CC1 (stereo unspecified)	18µM*	-13	?	-8	4%	?
c1ccc(-n2nnnc2SCc2cn3ccccc3n2)cc1	-9%	-25	-18%	-3	-5%	0
CSCCC(NS(=O)(=O)c1ccc2c(c1)oc(=O)n2C)C(=O)N1CCN(c2cc(C)ccc2C)CC1 (stereo unspecified)	23µM*	/	?	-7	-3%	/
O=C(CSc1nnc(N2CCCC2)n1-c1cccc(Cl)c1)N1CCN(c2ccccn2)CC1	21µM*	-24	?	-5	-17%	-15
COc1ccc(C(=O)NCC(=O)OCC(=O)c2cccc3ccccc23)cc1	-4%	/	?	/	-1%	/
COc1ccc(Cn2cc(C(=O)c3ccccc3)c(=O)c3cc(OC)ccc32)cc1	-10%	-12	3%	0	-1%	3
C=CCOC(=O)COc1ccc2c(C)c(CC)c(=O)oc2c1	-1%	16	8%	-6	?	14
CN(C)CC1CCCCC1OC(=O)c1ccc(Cl)cc1 (stereo unspecified)	?	-3	-16%	-3	-1%	0
CCCCNCCOCCOc1ccc(C)cc1Br	23µM*	-25	16µM*	-15	2%	-81*
CCOc1ccccc1NC(=O)c1cc(S(=O)(=O)NCc2ccco2)ccc1F	-82%	-7	15µM*	-5	1%	-15
Cc1ccc(C(=O)Nc2cccc(C(F)(F)F)c2)cc1Nc1ncnc2nc[nH]c12	21µM*	-19	26µM*	-2	22%	-11
O=C(COC(=O)c1ccc(Cl)nc1)Nc1cc(S(=O)(=O)N2CCOCC2)ccc1Cl	?	34	?	1	-2%	-10
Cc1ccc(S(=O)(=O)N2CCC(=O)N([C@H](COCc3cccc(C(F)(F)F)c3)C(C)C)CC2)cc1	16µM*	24	?	2	4%	-19
COc1cc(/C=C/C(=O)O)cc(S(=O)(=O)Nc2cc(S(=O)(=O)N3CCCCC3)ccc2Cl)c1OC	6%	2	-8%	2	2%	35
Cc1ccc(Cl)cc1Nc1nn2c(=O)c3ccc(C(=O)NC4CCC(C)CC4)cc3nc2s1 (stereo unspecified)	?	/	-27%	-5	?	/
O=C(C=CC=Cc1ccccc1)c1ccc([N+](=O)[O-])cc1	21µM*	-26	23µM*	-8	0%	-13
